From PubChem BioAssay (NCI)
The panel holds about 79,000 compounds, 15% with a hit somewhere; the sample as a whole holds those more often. Unmarked numbers belong to inactive results. Calls of active or inactive are those of the source. Rule as the data show it: active = growth inhibition above about 70%; inactive = the rest.

Tests used:
[1] = NCI Yeast Anticancer Drug Screen. Data for the rad50 strain (AID 155);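 also: 0% = growth of vehicle-only cultures of the same strain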; conditions: S. cerevisiae rad50 strain growth inhibition, active compounds read high
Procedure, shortened: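 Vehicle-treated cultures provide the reference for the growth inhibition reported for compound-exposed, repair-deficient yeast.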

[2] = NCI Yeast Anticancer Drug Screen. Data for the mec2-1 strain (AID 157); conditions: S. cerevisiae mec2-1 strain, active compounds read high
Procedure, shortened: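 mec2-1 yeast strain, carrying an alteration in DNA damage repair or cell cycle control, was exposed to compounds; growth inhibition was measured relative to vehicle-treated controls.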

[3] = NCI Yeast Anticancer Drug Screen. Data for the sgs1 mgt1 strain (AID 161);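 also: 0% = growth of cultures given vehicle only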; conditions: S. cerevisiae sgs1 mgt1 strain, active compounds read high
Procedure, shortened: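 Yeast cells carrying a defined DNA-repair defect were exposed to test compounds. Growth inhibition was measured relative to vehicle-treated controls.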

[4] = NCI Yeast Anticancer Drug Screen. Data for the cln2 rad14 strain (AID 165);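 also: 0% = growth equal to vehicle treated cultures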; conditions: S. cerevisiae cln2 rad14 strain, active compounds read high
Procedure, shortened: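 Yeast carrying cln2 and rad14 alterations (cell cycle control and DNA damage repair) were exposed to compounds. Growth inhibition was measured against vehicle-treated controls.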

[5] = NCI Yeast Anticancer Drug Screen. Data for the bub3 strain (AID 167); conditions: S. cerevisiae bub3 mutant strain, active compounds read high
Procedure, shortened: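 Mutant yeast screening strain plus compound; vehicle-treated cultures serve as the 0% inhibition reference.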

[6] = NCI Yeast Anticancer Drug Screen. Data for the mlh1 rad18 strain (AID 175); conditions: S. cerevisiae mlh1 rad18 strain growth inhibition, active compounds read high
Procedure, shortened: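 Growth inhibition of the yeast strain was measured after compound exposure and expressed relative to vehicle-treated controls. The strain carries defined defects in DNA damage repair.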

[7] = at 5.0 µM (retest, dose inferred, filed as 0.5)
[8] = at 50.0 µM (retest, dose inferred, filed as 5.0)

Row | SMILES | growth inhibition [1, 7] | growth inhibition [1, 8] | growth inhibition ([1]; at 50.0 µM) | growth inhibition [2, 7] | growth inhibition [2, 8] | growth inhibition ([2]; at 50.0 µM) | growth inhibition [3, 7] | growth inhibition [3, 8] | growth inhibition ([3]; at 50.0 µM) | growth inhibition [4, 7] | growth inhibition [4, 8] | growth inhibition ([4]; at 50.0 µM) | growth inhibition [5, 7] | growth inhibition [5, 8] | growth inhibition ([5]; at 50.0 µM) | growth inhibition [6, 7] | growth inhibition [6, 8] | growth inhibition ([6]; at 50.0 µM)
1 | CCC(=O)OC1=C(Cl)C(=O)c2ccccc2C1=O | 2% | 98% (active) | 71.8% (active) | 4% | 99% (active) | 27.2% | 9% | 99% (active) | 63.8% | 2% | 98% (active) | 0.15% | 6% | 99% (active) | 34.5% | 14% | 98% (active) | 55.4%
2 | S=C(N/N=C(/c1ccccc1)c1ccccn1)N1CCCCC1 | 58% | 98% (active) | 80.2% (active) | 27% | 98% (active) | 86.3% (active) | 66% | 98% (active) | 88.2% (active) | 30% | 97% (active) | 89% (active) | 54% | 97% (active) | 90.2% (active) | 83% (active) | 98% (active) | 90.8% (active)
3 | CCCCCCCCCCCCOc1c(Cl)cc(Cl)c(Cl)c1Cc1c(O)c(Cl)cc(Cl)c1Cl | 1% | 86% (active) | 97.5% (active) | 0% | 92% (active) | 98.5% (active) | 2% | 72% (active) | 98.3% (active) | -2% | 87% (active) | 97.2% (active) | 0% | 89% (active) | 96.4% (active) | 2% | 87% (active) | 97.7% (active)
4 | Cc1cc(C)c(N2C(=O)C=CC2=O)c(C)c1 | 98% (active) | 98% (active) | 99.7% (active) | 99% (active) | 99% (active) | 99.7% (active) | 99% (active) | 98% (active) | 99.3% (active) | 99% (active) | 98% (active) | 99.2% (active) | 99% (active) | 98% (active) | 99.5% (active) | 98% (active) | 98% (active) | 99.3% (active)
5 | N#CI1OC(C(F)(F)F)(C(F)(F)F)c2ccccc21 | 72% (active) | 98% (active) | 45.2% | 61% | 99% (active) | 92.2% (active) | 72% (active) | 99% (active) | 87.7% (active) | 53% | 99% (active) | 88.6% (active) | 91% (active) | 99% (active) | 86.6% (active) | 87% (active) | 98% (active) | 92.3% (active)
6 | Cc1cn(C(C#N)=C(C#N)C#N)c2ccccc12 | 0% | 25% | 14.4% | 6% | 11% | 22.5% | -8% | 32% | -4.65% | -2% | 26% | -37.4% | -2% | -3% | 18.2% | 1% | 16% | -16.2%
7 | O=c1oc(-c2cccc(C(Cl)Cl)c2)ns1 | 7% | 99% (active) | 98.2% (active) | 5% | 100% (active) | 99.1% (active) | 12% | 100% (active) | 99.2% (active) | 2% | 99% (active) | 69% | 3% | 99% (active) | 97.7% (active) | 13% | 99% (active) | 99.1% (active)
8 | CS/C(C#N)=C(\C#N)SC | 10% | 78% (active) | 79.2% (active) | 3% | 27% | 16.3% | 2% | 23% | 67.6% | 3% | 12% | 23.6% | 2% | 59% | 53.1% | 7% | 35% | 43.5%
9 | OC(CBr)C[n+]1cccc2cc(Cl)ccc21 (configuration not stated) | 6% | 5% | -40% | 1% | 3% | -13.4% | -1% | 9% | -28.6% | -1% | -6% | 39.8% | -1% | 6% | 2.8% | 2% | -2% | -5.8%
10 | CCOC(C)(OCC)C(N)c1ccccc1 (configuration not stated) | -15% | -12% | 14.3% | 10% | -17% | 19.4% | 6% | 9% | -0.2% | -1% | 5% | -5.65% | 6% | 9% | -6.9% | 2% | 9% | 1.05%
11 | Cc1nc(C(N)=S)sc1C(=O)CC(=O)C(=O)Nc1nc2ccccc2[nH]1 | 10% | -9% | -7.35% | 11% | 24% | 23.1% | 13% | -110% | -24.9% | 7% | 3% | 2.85% | 11% | -7% | 1.75% | 12% | 25% | -42.5%
12 | OCCCCCCCCCl | 0% | 10% | 35.5% | -6% | 6% | 21.6% | 1% | 9% | 45.1% | 8% | 5% | 35.9% | -3% | 0% | -24.9% | -1% | 9% | 14.1%
13 | COc1ccccc1C(=O)c1c(C(=O)O)ccc2ccccc12 | -2% | -17% | 3.8% | -6% | -28% | 6.9% | -3% | -25% | 7.75% | -17% | -3% | 27.6% | -10% | -5% | 13.7% | -4% | -1% | 48.6%
14 | O=[N+]([O-])c1cnc(Sc2cncc[n+]2[O-])s1 | 99% (active) | 99% (active) | 99.5% (active) | 100% (active) | 100% (active) | 99.4% (active) | 99% (active) | 100% (active) | 99.3% (active) | 98% (active) | 99% (active) | 99.3% (active) | 99% (active) | 99% (active) | 99.5% (active) | 99% (active) | 99% (active) | 99.5% (active)
15 | Cc1c(N)nc(C2CC(=O)N2CC(N)C(N)=O)nc1C(=O)NC(C(=O)NC(C)C(O)C(C)C(=O)NC(C(=O)NCCc1nc(-c2nc(C(=O)NCCNCC(C)O)cs2)cs1)C(C)O)C(OC1OC(CO)C(O)C(O)C1OC1OC(CO)C(O)C(OC(N)=O)C1O)c1cnc[nH]1 (configuration not stated) | 94% (active) | 97% (active) | 92.7% (active) | 82% (active) | 99% (active) | 93.3% (active) | 87% (active) | 98% (active) | 93.3% (active) | 61% | 92% (active) | 90.6% (active) | 77% (active) | 96% (active) | 93.8% (active) | 97% (active) | 98% (active) | 92.5% (active)
16 | CCN(CC)CC(O)c1c(-c2ccccc2)c(-c2ccccc2)c2n1CCC2 (configuration not stated) | -4% | 92% (active) | 93.7% (active) | -3% | 96% (active) | 32% | -2% | 83% (active) | 56.7% | -11% | 17% | -4.75% | -3% | 90% (active) | 92.6% (active) | -9% | 92% (active) | 47.6%
17 | CC1(C)OC2C(COC(c3ccccc3)(c3ccccc3)c3ccccc3)OC(n3cnc4c(N)ncnc43)C2O1 (configuration not stated) | -1% | 80% (active) | 64.9% | 19% | 99% (active) | 56.8% | 11% | 92% (active) | 18.6% | -4% | 89% (active) | 72.5% (active) | -2% | 92% (active) | 48.2% | 32% | 95% (active) | 58.5%
18 | O=c1c2ccccc2[nH]c2c1[nH]c1ccccc12 | 10% | 23% | 37% | 11% | 25% | -11.7% | 5% | 24% | -1.65% | 7% | 11% | 83.4% (active) | 7% | 22% | -20.6% | 12% | 28% | 19.9%
19 | Cc1ccc(C(=O)/C(Cl)=N/O)cc1 | 32% | 99% (active) | 98.8% (active) | 10% | 100% (active) | 99.1% (active) | 13% | 100% (active) | 97.8% (active) | 0% | 99% (active) | 78.7% (active) | 3% | 99% (active) | 98.8% (active) | 27% | 99% (active) | 98.5% (active)
